Measured values taken from doi:10.1101/2024.03.05.583629.

biological target: pT7_6His-AlfaTag-HOXD13 (human, UniProt P35453 263-343); assay: PADIT-seq; details: dsDNA, one strand shown
Sequence (P35453 263-343): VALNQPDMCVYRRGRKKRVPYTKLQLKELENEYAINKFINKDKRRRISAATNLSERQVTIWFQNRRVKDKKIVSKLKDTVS

| Sequence | binding signal [log2FC] |
| --- | --- |
| CTCGAGGATATCAAGATCTGGCCTCGGCAAGTTAAAAGGAACCTCTAGCTAGCCGACTCACTATAGGGATAATCGCCCTGAGCAAAGACC | 1.07 ± 0.0825 |
| CTCGAGGATATCAAGATCTGGCCTCGGCGCGGAAGCGGGAACCTCTAGCTAGCCGACTCACTATAGGGATAATCGCCCTGAGCAAAGACC | -0.566 ± 0.121 |
| CTCGAGGATATCAAGATCTGGCCTCGGCAGCTTAAAAGGAACCTCTAGCTAGCCGACTCACTATAGGGATAATCGCCCTGAGCAAAGACC | 0.129 ± 0.0835 |
| CTCGAGGATATCAAGATCTGGCCTCGGCGTAATAAAAGGAACCTCTAGCTAGCCGACTCACTATAGGGATAATCGCCCTGAGCAAAGACC | 2.86 ± 0.0699 |
| CTCGAGGATATCAAGATCTGGCCTCGGCGAGCTAAAAGGAACCTCTAGCTAGCCGACTCACTATAGGGATAATCGCCCTGAGCAAAGACC | -0.842 ± 0.11 |
| CTCGAGGATATCAAGATCTGGCCTCGGCCTTTTAGAAGGAACCTCTAGCTAGCCGACTCACTATAGGGATAATCGCCCTGAGCAAAGACC | 0.357 ± 0.088 |
| CTCGAGGATATCAAGATCTGGCCTCGGCCTTTTACCAGGAACCTCTAGCTAGCCGACTCACTATAGGGATAATCGCCCTGAGCAAAGACC | 0.296 ± 0.0912 |
| CTCGAGGATATCAAGATCTGGCCTCGGCACATTAAAAGGAACCTCTAGCTAGCCGACTCACTATAGGGATAATCGCCCTGAGCAAAGACC | 2.06 ± 0.09 |
| CTCGAGGATATCAAGATCTGGCCTCGGCGTTGTAAAAGGAACCTCTAGCTAGCCGACTCACTATAGGGATAATCGCCCTGAGCAAAGACC | 2.39 ± 0.0772 |
| CTCGAGGATATCAAGATCTGGCCTCGGCATTTTAGAAGGAACCTCTAGCTAGCCGACTCACTATAGGGATAATCGCCCTGAGCAAAGACC | 0.382 ± 0.0937 |
| CTCGAGGATATCAAGATCTGGCCTCGGCTGACCACGCGGAACCTCTAGCTAGCCGACTCACTATAGGGATAATCGCCCTGAGCAAAGACC | -1.02 ± 0.112 |
| CTCGAGGATATCAAGATCTGGCCTCGGCCCGCTAAAAGGAACCTCTAGCTAGCCGACTCACTATAGGGATAATCGCCCTGAGCAAAGACC | -0.398 ± 0.11 |
| CTCGAGGATATCAAGATCTGGCCTCGGCATCATAAAAGGAACCTCTAGCTAGCCGACTCACTATAGGGATAATCGCCCTGAGCAAAGACC | 2.56 ± 0.0828 |
| CTCGAGGATATCAAGATCTGGCCTCGGCTATCTAAAAGGAACCTCTAGCTAGCCGACTCACTATAGGGATAATCGCCCTGAGCAAAGACC | -0.377 ± 0.118 |
| CTCGAGGATATCAAGATCTGGCCTCGGCAATTGGGCGGGAACCTCTAGCTAGCCGACTCACTATAGGGATAATCGCCCTGAGCAAAGACC | -0.563 ± 0.097 |
| CTCGAGGATATCAAGATCTGGCCTCGGCGCGCGAGCGGGAACCTCTAGCTAGCCGACTCACTATAGGGATAATCGCCCTGAGCAAAGACC | -0.654 ± 0.136 |
| CTCGAGGATATCAAGATCTGGCCTCGGCCTTTTAGGCGGAACCTCTAGCTAGCCGACTCACTATAGGGATAATCGCCCTGAGCAAAGACC | -0.31 ± 0.108 |
| CTCGAGGATATCAAGATCTGGCCTCGGCTCCTTAAAAGGAACCTCTAGCTAGCCGACTCACTATAGGGATAATCGCCCTGAGCAAAGACC | 1.08 ± 0.104 |
| CTCGAGGATATCAAGATCTGGCCTCGGCCTAGTAAAAGGAACCTCTAGCTAGCCGACTCACTATAGGGATAATCGCCCTGAGCAAAGACC | 2.42 ± 0.0781 |
| CTCGAGGATATCAAGATCTGGCCTCGGCCTACTAAAAGGAACCTCTAGCTAGCCGACTCACTATAGGGATAATCGCCCTGAGCAAAGACC | 1.25 ± 0.0954 |
| CTCGAGGATATCAAGATCTGGCCTCGGCATTTTACCCGGAACCTCTAGCTAGCCGACTCACTATAGGGATAATCGCCCTGAGCAAAGACC | -0.0737 ± 0.0918 |
| CTCGAGGATATCAAGATCTGGCCTCGGCTTTTTACACGGAACCTCTAGCTAGCCGACTCACTATAGGGATAATCGCCCTGAGCAAAGACC | 2.25 ± 0.079 |
| CTCGAGGATATCAAGATCTGGCCTCGGCCGCACGCGCGGAACCTCTAGCTAGCCGACTCACTATAGGGATAATCGCCCTGAGCAAAGACC | -0.992 ± 0.148 |
| CTCGAGGATATCAAGATCTGGCCTCGGCGTTTTAATTGGAACCTCTAGCTAGCCGACTCACTATAGGGATAATCGCCCTGAGCAAAGACC | 2.42 ± 0.0771 |
| CTCGAGGATATCAAGATCTGGCCTCGGCATTTTACTAGGAACCTCTAGCTAGCCGACTCACTATAGGGATAATCGCCCTGAGCAAAGACC | 3.18 ± 0.0699 |
| CTCGAGGATATCAAGATCTGGCCTCGGCTTTTTACGGGGAACCTCTAGCTAGCCGACTCACTATAGGGATAATCGCCCTGAGCAAAGACC | 3.16 ± 0.0883 |
| CTCGAGGATATCAAGATCTGGCCTCGGCGTTTTAAAAGGAACCTCTAGCTAGCCGACTCACTATAGGGATAATCGCCCTGAGCAAAGACC | 2.44 ± 0.0598 |
| CTCGAGGATATCAAGATCTGGCCTCGGCGTTTTATCTGGAACCTCTAGCTAGCCGACTCACTATAGGGATAATCGCCCTGAGCAAAGACC | 0.898 ± 0.106 |
